Reference: PubChem BioAssay (Tox21)
Results filed as inconclusive are left out. Active and inactive are the calls of the source. Unless noted, calls come from the whole dose curve; as a rule, active = well fitted curve in the direction sought with a large enough effect in the repeat runs; inconclusive = weak or mixed curves; inactive = no such curve, though single readings can be large; an effect the other way counts as inactive or inconclusive.

Tests used:
[1] = qHTS assay to identify small molecule antagonists of the estrogen related receptor (ERR) signaling pathway from Tox21 library - cell viability counter screen (AID 1224834); note: nearly all actives have a fitted effect of over 30% in size; note: potency is the fitted concentration of half-maximal effect
Outline: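 ERR reporter cells, 2,000 per well, rested 6 h, then exposed to compound in DMSO for 17.5 hours at 37 C. Viability read as fluorescence after 30 min with CellTiter-Fluor.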

[2] = qHTS assay to identify small molecule agonists of the constitutive androstane receptor (CAR) signaling pathway - cell viability counter screen (AID 1224836); note: nearly all actives have a fitted effect of over 45% in size
Outline: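 HepG2 cells stably carrying hCAR and a CYP2B6-2.2kb reporter; 15-concentration compounds plus PK11195 (final 0.75 uM), 23 hr at 37 C/5% CO2. Viability read by CellTiter-Fluor fluorescence.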

[3] = qHTS assay to identify small molecule antagonists of the constitutive androstane receptor (CAR) signaling pathway - cell viability counter screen (AID 1224837); note: nearly all actives have a fitted effect of over 45% in size; note: potency is the fitted concentration of half-maximal effect
Outline: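 HepG2 cells stably carrying hCAR and CYP2B6-2.2kb reporter, stimulated with 50 nM CITCO and compounds at 15 concentrations for 23 h at 37 C. Viability measured by CellTiter-Fluor fluorescence.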

[4] = qHTS assay to identify small molecule antagonists of the estrogen related receptor signaling pathway with the pleiotropic PPARgamma coactivator (PGC) from Tox21 10K library - cell viability counter screen (AID 1224840; active = well fitted cell-killing curve with a large enough effect in the repeat runs, not every such curve was filed as active; note: nearly all actives have a fitted effect of over 40% in size)
Outline: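 PGC/ERR cells (2,000/well) plated 6 h, then compound-treated for 17.5 h at 37 C. Viability measured by CellTiter-Fluor fluorescence after 30 min at 37 C, multiplexed with the pathway assay.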

[5] = qHTS assay to identify small molecule agonists of the hypoxia (HIF-1) signaling pathway - cell viability counter screen (AID 1224844; calls by dose curve; note: nearly all actives have a fitted effect of over 50% in size; note: potency is the fitted concentration of half-maximal effect)
Outline: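 HRE-bla ME-180 cells, 2,000/well in 0.5% dialyzed FBS medium, treated 17 h at 37C with compounds. Viability read in the same wells as the bla reporter, by CellTiter-Glo luminescence after 30 min at room temperature.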

[6] = qHTS assay to identify small molecule agonists of the hypoxia (HIF-1) signaling pathway (AID 1224846; active = well fitted activation curve with a large enough effect in the signal ratio in the repeat runs, not every such curve was filed as active; the % refers to the signal ratio)
Outline: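 HRE-bla ME-180 beta-lactamase reporter cells in medium with 0.5% dialyzed FBS, pre-incubated 5 h then exposed to compounds 17 h at 37C, 5% CO2; reporter induction read with CCF4-AM FRET substrate.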

[7] = qHTS assay to identify small molecule agonists of H2AX - cell viability counter screen (AID 1224847; calls by dose curve; note: nearly all actives have a fitted effect of over 30% in size; note: potency is the fitted concentration of half-maximal effect; for activity change, negative = cytotoxicity: top concentration of the series differs between compounds)
Outline: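 CHO-K1 cells plated overnight at 37C, then exposed 3 h at 37C to compounds at 15 concentrations (0.76% DMSO final). Viability by CellTiter-Glo luminescence after 30 min at room temperature.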

[8] = qHTS RealTime-Glo MT Cell Viability Assay in HepG2 cells - 24 hour (AID 1224867); note: nearly all actives have a fitted effect of over 50% in size
Outline: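 HepG2 cells (600/well) were dispensed with RealTime-Glo reagents, incubated 5 h at 37 °C, then treated with compounds in DMSO for up to 40 h. Nonlytic NanoLuc luminescence reflecting viable cells was read at each stated time point.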

[9] = qHTS RealTime-Glo MT Cell Viability Assay in HEK293 cells - 32 hour (AID 1224868); note: nearly all actives have a fitted effect of over 50% in size; note: potency is the fitted concentration of half-maximal effect; for activity change, negative = cytotoxic: top concentration of the series differs between compounds
Outline: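 HEK293 cells seeded with NanoLuc/prosubstrate reagent, rested 5 h at 37 C, then dosed and kept at 37 C up to 40 h. Nonlytic real-time luminescence from viable cells read at 0, 8, 16, 24, 32 and 40 h.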

[10] = A CellTox Green Cytotoxicity Assay to monitor cytotoxicity in HEK293 cells - 0 hour (AID 1224869); note: nearly all actives have a fitted effect of over 50% in size
Outline: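 HEK293 cells, 600/well, were preincubated 5 hours and then exposed to compounds at 37 C for up to 40 hours. A cell-impermeant cyanine dye staining dead-cell DNA was read by fluorescence at 0, 8, 16, 24, 32 and 40 h time points.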

[11] = qHTS RealTime-Glo MT Cell Viability Assay in HepG2 cells - 40 hour (AID 1224870); note: nearly all actives have a fitted effect of over 50% in size
Outline: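 HepG2 cells mixed with RealTime-Glo MT reagents (NanoLuc plus cell-permeant prosubstrate) were seeded at 600 cells/well, incubated 5 h at 37 C/5% CO2, then pinned with compounds in DMSO; nonlytic luminescence tracked viability during 40 h treatment.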

[12] = target: Luciferin 4-monooxygenase (Photinus pyralis) (UniProt P08659); assay: qHTS assay to identify small molecule inhibitors of firefly luciferase (AID 1224835); note: nearly all actives have a fitted effect of over 25% in size; note: potency is the fitted concentration of half-maximal effect
Sequence of Luciferin 4-monooxygenase (Photinus pyralis) (P08659 whole entry, looked up): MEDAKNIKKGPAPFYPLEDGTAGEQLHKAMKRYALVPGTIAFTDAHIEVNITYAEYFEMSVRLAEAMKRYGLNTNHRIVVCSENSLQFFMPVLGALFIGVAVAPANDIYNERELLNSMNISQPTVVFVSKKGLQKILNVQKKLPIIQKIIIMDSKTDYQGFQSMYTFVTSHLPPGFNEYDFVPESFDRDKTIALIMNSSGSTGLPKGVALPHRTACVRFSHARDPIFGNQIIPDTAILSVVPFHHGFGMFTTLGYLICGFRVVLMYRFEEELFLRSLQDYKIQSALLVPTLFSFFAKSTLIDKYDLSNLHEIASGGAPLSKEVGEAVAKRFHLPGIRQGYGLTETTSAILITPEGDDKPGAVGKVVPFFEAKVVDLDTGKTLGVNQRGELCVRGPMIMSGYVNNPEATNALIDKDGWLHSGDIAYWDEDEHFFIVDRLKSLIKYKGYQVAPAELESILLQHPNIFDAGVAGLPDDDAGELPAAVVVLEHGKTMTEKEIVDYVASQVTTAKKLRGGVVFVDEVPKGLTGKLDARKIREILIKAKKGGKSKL
Outline: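 Quantitative HTS format; KM concentrations of both substrates. Purified P. pyralis FLuc activity quantified from luminescence images.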

[13] = target: Nuclear receptor subfamily 1 group I member 3 (Homo sapiens) (UniProt Q14994); assay: qHTS assay to identify small molecule antagonists of the constitutive androstane receptor (CAR) signaling pathway (AID 1224838); note: nearly all actives have a fitted effect of over 40% in size
Sequence of Nuclear receptor subfamily 1 group I member 3 (Homo sapiens) (Q14994 whole entry, looked up): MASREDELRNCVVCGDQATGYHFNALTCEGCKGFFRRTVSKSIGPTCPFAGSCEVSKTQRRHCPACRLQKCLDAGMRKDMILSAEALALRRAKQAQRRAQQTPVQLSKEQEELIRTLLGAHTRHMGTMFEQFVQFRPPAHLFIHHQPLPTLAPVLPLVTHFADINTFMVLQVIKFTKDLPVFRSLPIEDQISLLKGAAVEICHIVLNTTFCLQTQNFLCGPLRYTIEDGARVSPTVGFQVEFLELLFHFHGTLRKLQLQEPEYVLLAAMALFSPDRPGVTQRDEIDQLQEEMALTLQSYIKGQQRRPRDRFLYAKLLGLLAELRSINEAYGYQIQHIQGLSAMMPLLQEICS
Outline: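 HepG2 cells stably carrying hCAR and a CYP2B6-2.2kb luciferase reporter, seeded 4 hrs before compound (15 concentrations). Stimulated with 50 nM CITCO for 24 hr at 37 C. ONE-Glo luminescence read after 30 min at room temperature.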

[14] = target: Nuclear receptor subfamily 1 group I member 3 (Homo sapiens) (UniProt Q14994); assay: qHTS assay to identify small molecule agonists of the constitutive androstane receptor (CAR) signaling pathway (AID 1224839); note: nearly all actives have a fitted effect of over 15% in size; note: potency is the fitted concentration of half-maximal effect
Outline: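 HepG2 cells stably co-transfected with hCAR and a CYP2B6-2.2kb luciferase reporter; compounds at 15 concentrations with 0.75 uM PK11195 present. After 24 hr at 37 C, luciferase read by ONE-Glo luminescence.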

[15] = qHTS assay to identify small molecule antagonists of the estrogen related receptor signaling pathway with the pleiotropic PPARgamma coactivator (PGC) from Tox21 10K library (AID 1224841; call rule not given here; note: potency is the fitted concentration of half-maximal effect)
Outline: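 PGC/ERR cell line, 2,000 cells/well, pre-incubated 6 hours at 37 C, then exposed to compounds for 18 hours at 37 C; luciferase read with One-Glo luminescence after 30 min at room temperature.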

[16] = qHTS assay to identify small molecule agonists of the estrogen related receptor signaling pathway with the pleiotropic PPARgamma coactivator (PGC) from Tox21 10K library (AID 1224842); note: nearly all actives have a fitted effect of over 15% in size; note: potency is the fitted concentration of half-maximal effect
Outline: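 PGC/ERR reporter cells (NTP line) were seeded 2,000 per well, rested 6 h at 37 C/5% CO2, then pin-dosed with compounds in DMSO for 18 h at 37 C; luciferase read by One-Glo luminescence after 30 min at room temperature.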

[17] = target: Thyrotropin receptor (Homo sapiens) (UniProt P16473); assay: qHTS assay to identify small molecule agonists of the thyroid stimulating hormone receptor (TSHR) signaling pathway (AID 1224843; calls by dose curve; note: nearly all actives have a fitted effect of over 45% in size)
Sequence of Thyrotropin receptor (Homo sapiens) (P16473 whole entry, looked up): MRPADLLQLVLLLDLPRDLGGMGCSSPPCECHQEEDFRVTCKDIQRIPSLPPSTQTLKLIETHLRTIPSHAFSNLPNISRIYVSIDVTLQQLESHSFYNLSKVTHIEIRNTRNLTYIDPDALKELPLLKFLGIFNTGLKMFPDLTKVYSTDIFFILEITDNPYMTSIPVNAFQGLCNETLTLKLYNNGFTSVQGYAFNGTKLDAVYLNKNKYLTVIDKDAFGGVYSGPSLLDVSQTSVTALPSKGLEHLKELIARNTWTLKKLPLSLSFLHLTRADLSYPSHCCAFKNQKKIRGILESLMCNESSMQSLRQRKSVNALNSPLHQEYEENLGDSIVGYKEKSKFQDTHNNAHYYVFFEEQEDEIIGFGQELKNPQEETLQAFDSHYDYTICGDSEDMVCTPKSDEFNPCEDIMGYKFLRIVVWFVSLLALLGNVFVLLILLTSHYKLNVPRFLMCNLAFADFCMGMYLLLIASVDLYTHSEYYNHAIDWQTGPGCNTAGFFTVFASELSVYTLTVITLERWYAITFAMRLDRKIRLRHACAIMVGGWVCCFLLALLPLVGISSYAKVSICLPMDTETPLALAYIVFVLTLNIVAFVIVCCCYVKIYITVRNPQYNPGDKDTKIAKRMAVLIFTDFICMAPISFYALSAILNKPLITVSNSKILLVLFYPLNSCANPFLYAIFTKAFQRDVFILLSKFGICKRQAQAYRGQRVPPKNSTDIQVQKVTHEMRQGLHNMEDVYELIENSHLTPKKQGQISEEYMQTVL
Outline: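 Cell line HEK293 with TSHR; density 800/well. Exposure 30 min RT. Readout HTRF cAMP (cAMP-d2/anti-cAMP-cryptate), 1 h RT before reading.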

[18] = qHTS assay to identify small molecule agonists of H2AX (AID 1224845; active = well fitted activation curve with a large enough effect in the signal ratio in the repeat runs, not every such curve was filed as active; the % refers to the signal ratio)
Outline: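 Wild-type CHO-K1 cells plated overnight, then exposed 3 hr at 37C to compounds at 15 concentrations (0.76% DMSO). Lysed, then HTRF anti-pH2AX(S139)-cryptate/anti-H2AX-d2 detection after 24 hr at room temperature; emissions 665 and 620 nm.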

[19] = qHTS assay to identify small molecule antagonists of the estrogen related receptor (ERR) signaling pathway from Tox21 library (AID 1224848); note: nearly all actives have a fitted effect of over 50% in size; note: potency is the fitted concentration of half-maximal effect
Outline: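 Screening used an ERR reporter line supplied by NTP, exposed for 18 h at 37 C to library compounds delivered in DMSO. Signal was luciferase luminescence developed with ONE-Glo at room temperature for 30 min.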

[20] = qHTS assay to identify small molecule agonists of the estrogen related receptor (ERR) signaling pathway from Tox21 library (AID 1224849; calls by dose curve; note: nearly all actives have a fitted effect of over 15% in size); details: ERR reporter cell line, ONE-Glo luciferase, 18 h; at 92.4 µM (top of the series) unless noted
Outline: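 ERR reporter cells (NTP line) pre-incubated 6 hours at 37 C, then exposed to compounds for 18 hours at 37 C. ONE-Glo luciferase luminescence was read after 30 minutes at room temperature.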
% is set by controls: 0 for no effect and ±100 for the full control effect.

CC(C)c1ccccc1C(C)C
inactive: Potency [1] | Potency [2] | Potency [3] | Potency [4] | Potency [5] | outcome [6] | Potency [7] | Potency [8] | Potency [9] | Potency [10] | Potency [11]

Nc1nc(CC(=O)O)cs1
inactive: Potency [12] | Potency [3] | Potency [13] | Potency [14] | Potency [16] | Potency [17] | Potency [18] | outcome [6] | activity change, positive = activation [20] -48.9% | Potency [8] | Potency [10] | Potency [11]
active: Potency [15] 48.7 µM | Potency [19] 61.3 µM

CC(C)(C)c1cc(CO)cc(C(C)(C)C)c1O
inactive: Potency [12] | Potency [3] | Potency [13] | Potency [16] | Potency [17] | Potency [5] | Potency [18] | outcome [6] | activity change, positive = activation [20] -33.2% | Potency [8] | Potency [10] | Potency [11]
active: Potency [14] 24.8 µM

CN1CCC(=C2c3ccccc3CCc3sccc32)CC1
active: Potency [5] 16.9 µM
inactive: Potency [12] | Potency [2] | Potency [3] | Potency [13] | Potency [14] | Potency [15] | Potency [17] | Potency [18] | outcome [6] | Potency [7] | Potency [19] | activity change, positive = activation [20] -9.84% [at 42.5 µM] | Potency [8] | Potency [10] | Potency [11]

CCCCCOC(=O)c1ccc(O)cc1
active: Potency [12] 36 µM | Potency [14] 55.1 µM | Potency [16] 27.6 µM | Potency [7] 114 µM | activity change, positive = activation [20] 37.7%
inactive: Potency [2] | Potency [3] | Potency [13] | Potency [15] | Potency [17] | Potency [18] | Potency [19] | Potency [8] | Potency [10] | Potency [11]

CCN(CCO)CCCC(C)Nc1ccnc2cc(Cl)ccc12 (configuration not stated)
inactive: viability change, negative = cytotoxic [1] -2.66% [at 8.39 µM] | activity change, negative = cytotoxicity [3] -10.3% [at 8.39 µM] | viability change, negative = cytotoxic [4] 1.55% [at 8.39 µM] | activation [17] -1.08% [at 8.39 µM] | activation (H2AX phosphorylation) [18] -1.66% [at 14 µM] | activation [6] 0.22% [at 7.01 µM] | activity change, negative = cytotoxicity [8] 2.56% [at 6.97 µM] | activity change, negative = cytotoxic [9] 2.9% [at 6.97 µM] | cytotoxicity [10] -2.9% [at 6.97 µM] | activity change, negative = cytotoxic [11] 0.0181% [at 6.97 µM]

CC(=O)c1ccc2c(c1)[C@H](NC(=O)c1ccc(F)cc1)[C@@H](O)C(C)(C)O2
inactive: Potency [12] | Potency [2] | Potency [14] | Potency [4] | Potency [17] | Potency [18] | outcome [6] | Potency [7] | Potency [8] | Potency [9] | Potency [10] | Potency [11]

CCCOc1ccc2nc(NC(=O)OC)[nH]c2c1
inactive: Potency [12] | Potency [2] | Potency [3] | Potency [14] | Potency [17] | Potency [8] | Potency [10] | Potency [11]

CN(C)CC/C=C1\c2ccccc2COc2ccccc21
inactive: Potency [1] | Potency [13] | Potency [14] | Potency [17] | Potency [5] | Potency [18] | Potency [8] | Potency [9] | Potency [10] | Potency [11]

CCN(CC)CCOc1ccc2c(c1)C(=O)c1cc(OCCN(CC)CC)ccc1-2
active: Potency [1] 11.9 µM | Potency [3] 23.7 µM | Potency [19] 18.8 µM | Potency [9] 13.4 µM
inactive: Potency [15] | outcome [6] | activity change, positive = activation [20] -38.3% [at 42.5 µM] | Potency [10]
